Experimental data from PubChem BioAssay AID1159580 (chemical genetic matrix, 2015).
About 2,000 (36%) of roughly 5,500 compounds were called active. Roughly 18% stayed inconclusive and do not appear here. Cut-off read from the data, not from the text of the source: active = normalized growth mostly below about 0.91 (no sharp cut-off); inconclusive = no clear call, values can overlap the other calls; inactive = mostly above about 0.92. This is one part of the list.

Assay: chemical genetic growth profiling, strain panel (AID 1159580);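 note: tested at 20 µM; growth read once vehicle control cultures reached saturation at 30 °C; 1 = growth at the plate median or of vehicle wells; lower values mean less growth of the strain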
Conditions: growth OD

Measured: normalized growth

CC(=O)O[C@H]1C[C@@]2(C)[C@H](c3ccoc3)OC(=O)[C@H]3O[C@]32[C@@]2(C)C1[C@]1(C)C(C[C@H]2OC(C)=O)C(C)(C)[C@H](OC(C)=O)C[C@@H]1OC(C)=O (some centres not stated)
inactive: S. cerevisiae deletion strains, locus YAL013W, strain DEP1, stronger effect = lower value 0.999 | S. cerevisiae deletion strains, locus YAL021C, strain ccr4, stronger effect = lower value 1.04 | S. cerevisiae deletion strains, locus YAL026C, strain drs2, stronger effect = lower value 0.97 | S. cerevisiae deletion strains, locus YAL030W, strain snc1, stronger effect = lower value 0.997 | S. cerevisiae deletion strains, locus YBL061C, strain skt5, stronger effect = lower value 0.993 | S. cerevisiae deletion strains, locus YBR009C, strain hhf1, stronger effect = lower value 1.05 | S. cerevisiae deletion strains, locus YBR021W, strain FUR4, stronger effect = lower value 1.02 | S. cerevisiae deletion strains, locus YBR023C, strain chs3, stronger effect = lower value 1 | S. cerevisiae deletion strains, locus YBR171W, strain sec66, stronger effect = lower value 0.958 | S. cerevisiae deletion strains, locus YBR229C, strain ROT2, stronger effect = lower value 0.949 | S. cerevisiae deletion strains, locus YBR231C, strain swc5, stronger effect = lower value 1 | S. cerevisiae deletion strains, locus YBR279W, strain paf1, stronger effect = lower value 0.998 | S. cerevisiae deletion strains, locus YCL011C, strain gbp2, stronger effect = lower value 0.998 | S. cerevisiae deletion strains, locus YCL016C, strain dcc1, stronger effect = lower value 1.05 | S. cerevisiae deletion strains, locus YCL029C, strain bik1, stronger effect = lower value 0.971 | S. cerevisiae deletion strains, locus YCL061C, strain MRC1, stronger effect = lower value 1 | S. cerevisiae deletion strains, locus YCL069W, strain vba3, stronger effect = lower value 0.975 | S. cerevisiae deletion strains, locus YCR088W, strain abp1, stronger effect = lower value 0.99 | S. cerevisiae deletion strains, locus YDL005C, strain med2, stronger effect = lower value 0.968 | S. cerevisiae deletion strains, locus YDL035C, strain GPR1, stronger effect = lower value 0.968 | S. cerevisiae deletion strains, locus YDL040C, strain nat1, stronger effect = lower value 0.99 | S. cerevisiae deletion strains, locus YDL074C, strain BRE1, stronger effect = lower value 0.999 | S. cerevisiae deletion strains, locus YDL101C, strain DUN1, stronger effect = lower value 0.974 | S. cerevisiae deletion strains, locus YDL134C, strain PPH21, stronger effect = lower value 0.986 | S. cerevisiae deletion strains, locus YDL185W, strain tfp1, stronger effect = lower value 0.953 | S. cerevisiae deletion strains, locus YDL192W, strain arf1, stronger effect = lower value 0.992 | S. cerevisiae deletion strains, locus YDR001C, strain nth1, stronger effect = lower value 0.989 | S. cerevisiae deletion strains, locus YDR069C, strain doa4, stronger effect = lower value 0.972 | S. cerevisiae deletion strains, locus YDR101C, strain arx1, stronger effect = lower value 0.946 | S. cerevisiae deletion strains, locus YDR137W, strain rgp1, stronger effect = lower value 1 | S. cerevisiae deletion strains, locus YDR159W, strain sac3, stronger effect = lower value 0.918 | S. cerevisiae deletion strains, locus YDR162C, strain NBP2, stronger effect = lower value 1.01 | S. cerevisiae deletion strains, locus YDR195W, strain ref2 0.981 | S. cerevisiae deletion strains, locus YDR297W, strain sur2, stronger effect = lower value 0.982 | S. cerevisiae deletion strains, locus YDR318W, strain mcm21, stronger effect = lower value 0.973 | S. cerevisiae deletion strains, locus YDR334W, strain swr1, stronger effect = lower value 0.975 | S. cerevisiae deletion strains, locus YDR335W, strain msn5, stronger effect = lower value 0.997 | S. cerevisiae deletion strains, locus YDR388W, stronger effect = lower value 0.983 | S. cerevisiae deletion strains, locus YDR392W, strain spt3, stronger effect = lower value 1 | S. cerevisiae deletion strains, locus YDR502C, strain sam2, stronger effect = lower value 0.987 | S. cerevisiae deletion strains, locus YEL003W, strain gim4, stronger effect = lower value 0.967 | S. cerevisiae deletion strains, locus YEL037C, strain rad23, stronger effect = lower value 0.989 | S. cerevisiae deletion strains, locus YEL061C, strain CIN8 (second series), stronger effect = lower value 0.978 | S. cerevisiae deletion strains, locus YEL061C, strain CIN8, stronger effect = lower value 0.997 | S. cerevisiae deletion strains, locus YER015W, strain faa2, stronger effect = lower value 0.997 | S. cerevisiae deletion strains, locus YER016W, strain bim1, stronger effect = lower value 0.98 | S. cerevisiae deletion strains, locus YER110C, stronger effect = lower value 0.974 | S. cerevisiae deletion strains, locus YER111C, strain swi4, stronger effect = lower value 0.979 | S. cerevisiae deletion strains, locus YER155C, strain BEM2 (second series), stronger effect = lower value 1.02 | S. cerevisiae deletion strains, locus YER155C, strain BEM2, stronger effect = lower value 1.01 | S. cerevisiae deletion strains, locus YER167W, strain BCK2, stronger effect = lower value 0.981 | S. cerevisiae deletion strains, locus YFR010W, strain ubp6, stronger effect = lower value 0.955 | S. cerevisiae deletion strains, locus YGL078C, strain dbp3, stronger effect = lower value 0.972 | S. cerevisiae deletion strains, locus YGL086W, strain mad1, stronger effect = lower value 0.996 | S. cerevisiae deletion strains, locus YGL167C, strain pmr1, stronger effect = lower value 0.99 | S. cerevisiae deletion strains, locus YGL173C, strain kem1, stronger effect = lower value 0.964 | S. cerevisiae deletion strains, locus YGL227W, strain vid30, stronger effect = lower value 0.983 | S. cerevisiae deletion strains, locus YGL240W, strain doc1, stronger effect = lower value 0.978 | S. cerevisiae deletion strains, locus YGL248W, strain PDE1, stronger effect = lower value 0.989 | S. cerevisiae deletion strains, locus YGR135W, strain pre9, stronger effect = lower value 1 | S. cerevisiae deletion strains, locus YGR252W, strain gcn5, stronger effect = lower value 0.94 | S. cerevisiae deletion strains, locus YHR013C, strain ard1, stronger effect = lower value 1.01 | S. cerevisiae deletion strains, locus YHR027C, strain rpn1, stronger effect = lower value 0.993 | S. cerevisiae deletion strains, locus YHR030C, strain SLT2, stronger effect = lower value 0.991 | S. cerevisiae deletion strains, locus YHR079C, strain IRE1 (second series), stronger effect = lower value 0.991 | S. cerevisiae deletion strains, locus YHR094C, strain hxt1, stronger effect = lower value 0.975 | S. cerevisiae deletion strains, locus YHR129C, strain ARP1, stronger effect = lower value 0.995 | S. cerevisiae deletion strains, locus YHR142W, strain chs7, stronger effect = lower value 1 | S. cerevisiae deletion strains, locus YHR200W, strain rpn10, stronger effect = lower value 0.977 | S. cerevisiae deletion strains, locus YIL066C, strain RNR3, stronger effect = lower value 0.949 | S. cerevisiae deletion strains, locus YIL073C, strain SPO22, stronger effect = lower value 0.949 | S. cerevisiae deletion strains, locus YIL125W, strain kgd1, stronger effect = lower value 0.983 | S. cerevisiae deletion strains, locus YIR030C, strain dcg1, stronger effect = lower value 0.981 | S. cerevisiae deletion strains, locus YJL092W, strain hpr5, stronger effect = lower value 0.973 | S. cerevisiae deletion strains, locus YJL095W, strain BCK1 (second series), stronger effect = lower value 0.977 | S. cerevisiae deletion strains, locus YJL095W, strain BCK1, stronger effect = lower value 1.02 | S. cerevisiae deletion strains, locus YJL115W, strain asf1, stronger effect = lower value 0.987 | S. cerevisiae deletion strains, locus YJL129C, strain trk1, stronger effect = lower value 0.966 | S. cerevisiae deletion strains, locus YJL134W, strain LCB3, stronger effect = lower value 0.989 | S. cerevisiae deletion strains, locus YJL154C, strain vps35, stronger effect = lower value 0.996 | S. cerevisiae deletion strains, locus YJL164C, strain tpk1, stronger effect = lower value 1.02 | S. cerevisiae deletion strains, locus YJL166W, strain qcr8, stronger effect = lower value 0.976 | S. cerevisiae deletion strains, locus YJL168C, strain set2, stronger effect = lower value 0.99 | S. cerevisiae deletion strains, locus YJL187C, strain SWE1 (second series), stronger effect = lower value 0.976 | S. cerevisiae deletion strains, locus YJR043C, strain POL32, stronger effect = lower value 0.974 | S. cerevisiae deletion strains, locus YKL009W, strain mrt4, stronger effect = lower value 0.912 | S. cerevisiae deletion strains, locus YKL068W, stronger effect = lower value 0.978 | S. cerevisiae deletion strains, locus YKL085W, strain MDH1 (second series), stronger effect = lower value 0.973 | S. cerevisiae deletion strains, locus YKL085W, strain MDH1, stronger effect = lower value 0.973 | S. cerevisiae deletion strains, locus YKL160W, strain elf1, stronger effect = lower value 1.05 | S. cerevisiae deletion strains, locus YKR001C, strain vps1, stronger effect = lower value 0.982 | S. cerevisiae deletion strains, locus YKR026C, strain gcn3, stronger effect = lower value 0.978 | S. cerevisiae deletion strains, locus YKR091W, strain srl3, stronger effect = lower value 0.995 | S. cerevisiae deletion strains, locus YLL001W, strain dnm1, stronger effect = lower value 0.977 | S. cerevisiae deletion strains, locus YLL026W, stronger effect = lower value 0.974 | S. cerevisiae deletion strains, locus YLL041C, strain sdh2, stronger effect = lower value 0.998 | S. cerevisiae deletion strains, locus YLR027C, strain aat2, stronger effect = lower value 0.965 | S. cerevisiae deletion strains, locus YLR039C, strain RIC1, stronger effect = lower value 0.959 | S. cerevisiae deletion strains, locus YLR058C, strain SHM2, stronger effect = lower value 0.978 | S. cerevisiae deletion strains, locus YLR102C, strain apc9, stronger effect = lower value 0.979 | S. cerevisiae deletion strains, locus YLR221C, strain rsa3, stronger effect = lower value 0.987 | S. cerevisiae deletion strains, locus YLR258W, strain gsy2, stronger effect = lower value 1.02 | S. cerevisiae deletion strains, locus YLR262C, strain YPT6 (second series), stronger effect = lower value 1.03 | S. cerevisiae deletion strains, locus YLR268W, strain sec22, stronger effect = lower value 0.975 | S. cerevisiae deletion strains, locus YLR320W, strain mms22, stronger effect = lower value 0.999 | S. cerevisiae deletion strains, locus YLR342W, strain FKS1, stronger effect = lower value 0.995 | S. cerevisiae deletion strains, locus YLR357W, strain rsc2, stronger effect = lower value 1.01 | S. cerevisiae deletion strains, locus YLR370C, strain arc18, stronger effect = lower value 0.961 | S. cerevisiae deletion strains, locus YLR371W, strain rom2, stronger effect = lower value 0.982 | S. cerevisiae deletion strains, locus YLR384C, strain iki3, stronger effect = lower value 1.01 | S. cerevisiae deletion strains, locus YLR418C, strain cdc73, stronger effect = lower value 1.01 | S. cerevisiae deletion strains, locus YML016C, strain PPZ1, stronger effect = lower value 0.984 | S. cerevisiae deletion strains, locus YML032C, strain rad52, stronger effect = lower value 0.977 | S. cerevisiae deletion strains, locus YML120C, strain ndi1, stronger effect = lower value 1.02 | S. cerevisiae deletion strains, locus YML124C, strain tub3, stronger effect = lower value 0.993 | S. cerevisiae deletion strains, locus YMR058W, strain fet3, stronger effect = lower value 0.988 | S. cerevisiae deletion strains, locus YMR078C, strain ctf18, stronger effect = lower value 0.955 | S. cerevisiae deletion strains, locus YMR125W, strain sto1, stronger effect = lower value 1.02 | S. cerevisiae deletion strains, locus YMR129W, stronger effect = lower value 0.985 | S. cerevisiae deletion strains, locus YMR205C, strain PFK2, stronger effect = lower value 1.01 | S. cerevisiae deletion strains, locus YMR223W, strain ubp8, stronger effect = lower value 0.991 | S. cerevisiae deletion strains, locus YMR231W, strain pep5, stronger effect = lower value 0.979 | S. cerevisiae deletion strains, locus YMR263W, strain SAP30, stronger effect = lower value 0.969 | S. cerevisiae deletion strains, locus YMR307W, strain GAS1, stronger effect = lower value 1.05 | S. cerevisiae deletion strains, locus YNL067W, strain RPL9B, stronger effect = lower value 0.996 | S. cerevisiae deletion strains, locus YNL071W, strain lat1, stronger effect = lower value 0.999 | S. cerevisiae deletion strains, locus YNL128W, strain TEP1, stronger effect = lower value 0.971 | S. cerevisiae deletion strains, locus YNL153C, strain GIM3, stronger effect = lower value 0.985 | S. cerevisiae deletion strains, locus YNL209W, strain ssb2, stronger effect = lower value 0.992 | S. cerevisiae deletion strains, locus YNL233W, strain BNI4, stronger effect = lower value 1 | S. cerevisiae deletion strains, locus YNL248C, strain rpa49, stronger effect = lower value 0.984 | S. cerevisiae deletion strains, locus YNL250W, strain rad50, stronger effect = lower value 0.97 | S. cerevisiae deletion strains, locus YNL271C, strain bni1, stronger effect = lower value 0.979 | S. cerevisiae deletion strains, locus YNL298W, strain CLA4, stronger effect = lower value 0.968 | S. cerevisiae deletion strains, locus YNL307C, strain MCK1, stronger effect = lower value 0.991 | S. cerevisiae deletion strains, locus YNL322C, strain KRE1 (second series), stronger effect = lower value 0.985 | S. cerevisiae deletion strains, locus YNR049C, strain mso1, stronger effect = lower value 0.985 | S. cerevisiae deletion strains, locus YNR052C, strain pop2, stronger effect = lower value 0.98 | S. cerevisiae deletion strains, locus YOL006C, strain TOP1, stronger effect = lower value 0.959 | S. cerevisiae deletion strains, locus YOL012C, strain htz1 1.13 | S. cerevisiae deletion strains, locus YOL147C, strain pex11, stronger effect = lower value 0.987 | S. cerevisiae deletion strains, locus YOR001W, strain rrp6, stronger effect = lower value 0.919 | S. cerevisiae deletion strains, locus YOR061W, strain CKA2, stronger effect = lower value 0.966 | S. cerevisiae deletion strains, locus YOR069W, strain VPS5, stronger effect = lower value 0.992 | S. cerevisiae deletion strains, locus YOR070C, strain gyp1, stronger effect = lower value 1 | S. cerevisiae deletion strains, locus YOR080W, strain dia2, stronger effect = lower value 0.963 | S. cerevisiae deletion strains, locus YOR083W, strain WHI5, stronger effect = lower value 1.04 | S. cerevisiae deletion strains, locus YOR106W, strain vam3, stronger effect = lower value 1.03 | S. cerevisiae deletion strains, locus YOR136W, strain idh2, stronger effect = lower value 0.974 | S. cerevisiae deletion strains, locus YOR144C, strain elg1, stronger effect = lower value 0.989 | S. cerevisiae deletion strains, locus YOR184W, strain ser1, stronger effect = lower value 0.966 | S. cerevisiae deletion strains, locus YOR265W, strain rbl2, stronger effect = lower value 0.951 | S. cerevisiae deletion strains, locus YOR270C, strain vph1, stronger effect = lower value 0.879 | S. cerevisiae deletion strains, locus YOR290C, strain snf2, stronger effect = lower value 1.05 | S. cerevisiae deletion strains, locus YOR316C, strain cot1, stronger effect = lower value 0.982 | S. cerevisiae deletion strains, locus YPL051W, strain arl3, stronger effect = lower value 0.995 | S. cerevisiae deletion strains, locus YPL055C, strain LGE1, stronger effect = lower value 0.964 | S. cerevisiae deletion strains, locus YPL078C, strain atp4, stronger effect = lower value 1.05 | S. cerevisiae deletion strains, locus YPL106C, strain sse1, stronger effect = lower value 1.03 | S. cerevisiae deletion strains, locus YPL240C, strain hsp82, stronger effect = lower value 0.986 | S. cerevisiae deletion strains, locus YPR119W, strain clb2, stronger effect = lower value 0.983 | S. cerevisiae deletion strains, locus YPR141C, strain kar3, stronger effect = lower value 0.984 | S. cerevisiae deletion strains, locus YPR163C, strain tif3, stronger effect = lower value 0.989 | S. cerevisiae deletion strains, locus YPR167C, strain met16, stronger effect = lower value 0.984 | S. cerevisiae deletion strains, strain wtn01, stronger effect = lower value 0.94 | S. cerevisiae strains, strain wild type, stronger effect = lower value 0.993
active: S. cerevisiae deletion strains, locus YGL253W, strain hxk2, stronger effect = lower value 0.907
